Results: PubChem BioAssay (NCI)
About 79,000 compounds went through this panel and 15% of them were active in at least one assay; those are over-represented in the sample as a whole. Calls of active or inactive are those of the source. Cut-off read from the data, not from the text of the source: active = growth inhibition above about 70%; inactive = the rest.

Key:
[1] = NCI Yeast Anticancer Drug Screen. Data for the wt1 strain (AID 149);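 note: 0% = growth of vehicle-treated wt1 cultures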; settings: S. cerevisiae wt1 strain (SPY 50644) growth inhibition, stronger effect = higher value
Outline: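 Readout: yeast growth inhibition, normalised to vehicle controls, in the wt1 strain exposed to test compounds.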

[2] = NCI Yeast Anticancer Drug Screen. Data for the rad50EPP+ strain (AID 151);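 note: 0% = growth of vehicle-treated control cultures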; settings: S. cerevisiae rad50 mutant strain, stronger effect = higher value
Outline: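 Compounds were applied to the rad50EPP+ yeast strain, which bears a defined DNA repair alteration, and growth inhibition was determined relative to vehicle-treated cultures.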

[3] = NCI Yeast Anticancer Drug Screen. Data for the mgt1 strain (AID 153); settings: S. cerevisiae mgt1 mutant growth inhibition, stronger effect = higher value
Outline: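 Strain: mgt1 yeast, one of a set carrying defined DNA damage repair or cell cycle control alterations. Compound-treated growth compared with vehicle.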

[4] = NCI Yeast Anticancer Drug Screen. Data for the rad50 strain (AID 155);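 note: 0% = growth of vehicle-only cultures of the same strain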; settings: S. cerevisiae rad50 strain growth inhibition, stronger effect = higher value
Outline: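 Compounds were tested on a yeast strain with an engineered DNA damage repair alteration; the reported value is growth inhibition normalised to vehicle treatment.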

[5] = NCI Yeast Anticancer Drug Screen. Data for the mec2-1 strain (AID 157); settings: S. cerevisiae mec2-1 strain, stronger effect = higher value
Outline: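 Strain: mec2-1 (DNA repair/cell cycle alteration). Compound exposure, then growth measured; inhibition expressed relative to vehicle.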

[6] = NCI Yeast Anticancer Drug Screen. Data for the rad14 strain (AID 159);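 note: 0% = growth of vehicle-treated control cultures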; settings: S. cerevisiae rad14 strain growth inhibition, stronger effect = higher value
Outline: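 Compound-treated yeast with a defined DNA-repair lesion; growth inhibition normalised to vehicle-treated cultures.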

[7] = NCI Yeast Anticancer Drug Screen. Data for the sgs1 mgt1 strain (AID 161);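 note: 0% = growth of cultures given vehicle only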; settings: S. cerevisiae sgs1 mgt1 strain, stronger effect = higher value
Outline: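 Mutant yeast exposed to compound; growth scored against vehicle-only wells.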

[8] = NCI Yeast Anticancer Drug Screen. Data for the CLN2oe strain (AID 163);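 note: 0% = growth of vehicle-only control cultures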; settings: S. cerevisiae CLN2oe strain, stronger effect = higher value
Outline: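 Growth of a genetically modified yeast strain is measured after compound exposure and compared with cultures given vehicle alone.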

[9] = NCI Yeast Anticancer Drug Screen. Data for the bub3 strain (AID 167); settings: S. cerevisiae bub3 mutant strain, stronger effect = higher value
Outline: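 Growth of a checkpoint-deficient yeast mutant is measured after compound exposure. Values represent inhibition relative to vehicle.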

[10] = NCI Yeast Anticancer Drug Screen. Data for the wt2 strain (AID 169);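 note: 0% = growth of vehicle-treated yeast cultures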; settings: S. cerevisiae wt2 strain growth inhibition, stronger effect = higher value
Outline: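 This strain belongs to a panel of yeast strains with defined genetic alterations in DNA damage repair or cell cycle control. Compounds are applied, and growth inhibition is measured against vehicle-treated cultures.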

[11] = NCI Yeast Anticancer Drug Screen. Data for the mlh1 strain (AID 171);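 note: 0% = growth of vehicle-treated control cultures of the same strain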; settings: S. cerevisiae mlh1 strain growth inhibition, stronger effect = higher value
Outline: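 Growth of the mutant yeast strain after compound exposure, expressed as inhibition relative to vehicle-only controls.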

[12] = NCI Yeast Anticancer Drug Screen. Data for the sgs1 strain (AID 173);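 note: 0% = growth of vehicle-only control cultures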; settings: S. cerevisiae sgs1 mutant, stronger effect = higher value
Outline: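 Growth of a yeast strain bearing a defined genetic alteration is measured after compound treatment. Inhibition is expressed relative to vehicle-only controls.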

[13] = NCI Yeast Anticancer Drug Screen. Data for the mlh1 rad18 strain (AID 175); settings: S. cerevisiae mlh1 rad18 strain growth inhibition, stronger effect = higher value
Outline: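 Read-out is yeast growth inhibition, calculated against vehicle-only controls. The compound was applied to a strain engineered with DNA damage repair alterations.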

[14] = NCI Yeast Anticancer Drug Screen. Data for the rad18 strain (AID 177); settings: S. cerevisiae rad18 mutant growth inhibition, stronger effect = higher value
Outline: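 Growth of the mutant yeast strain after compound exposure, normalised to vehicle-only cultures.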

[15] = NCI Yeast Anticancer Drug Screen. Data for the cln2 rad14 strain (AID 165);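 note: 0% = growth equal to vehicle treated cultures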; settings: S. cerevisiae cln2 rad14 strain, stronger effect = higher value
Outline: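 Compounds are applied to the cln2 rad14 yeast strain, and growth is then compared with that of vehicle-treated cultures to give inhibition.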

[16] = at 5.0 µM (retest, dose inferred, filed as 0.5)
[17] = at 50.0 µM (retest, dose inferred, filed as 5.0)

Measured: growth inhibition

CCOc1nc(OCC)nc(-c2cccn2-c2ccccc2)n1
inactive: [1]; at 1.2 µM -19% | [1]; at 3.7 µM -22% | [1]; at 11.0 µM -13% | [1]; at 33.0 µM -11% | [2]; at 1.2 µM 1% | [2]; at 3.7 µM 5% | [2]; at 11.0 µM 23% | [2]; at 33.0 µM 12% | [2]; at 100.0 µM 40% | [3]; at 1.2 µM 1% | [3]; at 3.7 µM 8% | [3]; at 11.0 µM 6% | [3]; at 33.0 µM 25% | [4]; at 1.2 µM 7% | [4]; at 3.7 µM 40% | [4]; at 11.0 µM 35% | [4]; at 33.0 µM 26% | [5]; at 1.2 µM -4% | [5]; at 3.7 µM 9% | [5]; at 11.0 µM -6% | [5]; at 33.0 µM 12% | [5]; at 50.0 µM 59.7% | [6]; at 1.2 µM -11% | [6]; at 3.7 µM -8% | [6]; at 11.0 µM -1% | [6]; at 33.0 µM 13% | [7]; [16] -13% | [8]; at 1.2 µM -2% | [8]; at 3.7 µM 0% | [8]; at 11.0 µM 11% | [8]; at 33.0 µM 6% | [9]; at 1.2 µM 19% | [9]; at 3.7 µM 36% | [9]; [16] 14% | [9]; at 11.0 µM 32% | [9]; at 33.0 µM 43% | [10]; at 1.2 µM -3% | [10]; at 3.7 µM 8% | [10]; at 11.0 µM 1% | [10]; at 33.0 µM 38% | [11]; at 1.2 µM -25% | [11]; at 3.7 µM -6% | [11]; at 11.0 µM -12% | [11]; at 33.0 µM 2% | [12]; at 1.2 µM 16% | [12]; at 3.7 µM 15% | [12]; at 11.0 µM 14% | [12]; at 33.0 µM 43% | [14]; at 1.2 µM -4% | [14]; at 3.7 µM 15% | [14]; at 11.0 µM 19% | [14]; at 33.0 µM 19%
active: [1]; at 100.0 µM 94% | [3]; at 100.0 µM 96% | [4]; [16] 85% | [4]; [17] 100% | [4]; at 50.0 µM 70.3% | [4]; at 100.0 µM 92% | [5]; [16] 93% | [5]; [17] 100% | [5]; at 100.0 µM 93% | [6]; at 100.0 µM 90% | [7]; [17] 74% | [8]; at 100.0 µM 91% | [9]; [17] 87% | [9]; at 100.0 µM 94% | [10]; at 100.0 µM 95% | [11]; at 100.0 µM 89% | [12]; at 100.0 µM 95% | [13]; [16] 86% | [13]; [17] 100% | [13]; at 50.0 µM 80.2% | [14]; at 100.0 µM 93%

Oc1ccc(Br)cc1C=Nc1cccc(C(F)(F)F)c1
inactive: [1]; at 1.2 µM -2% | [1]; at 3.7 µM -7% | [1]; at 11.0 µM 9% | [2]; at 1.2 µM 0% | [2]; at 3.7 µM 4% | [2]; at 11.0 µM 10% | [2]; at 33.0 µM 30% | [2]; at 100.0 µM 64% | [3]; at 1.2 µM -2% | [3]; at 3.7 µM 21% | [4]; at 1.2 µM -28% | [4]; at 3.7 µM -20% | [4]; [16] 16% | [4]; at 11.0 µM 32% | [5]; at 1.2 µM 3% | [5]; at 3.7 µM -7% | [5]; [16] -17% | [5]; at 11.0 µM 59% | [6]; at 1.2 µM 6% | [6]; at 3.7 µM 13% | [8]; at 1.2 µM -4% | [8]; at 3.7 µM -1% | [8]; at 11.0 µM -1% | [8]; at 33.0 µM 1% | [8]; at 100.0 µM 25% | [15]; [16] 28% | [15]; at 50.0 µM 61% | [9]; at 1.2 µM -6% | [9]; at 3.7 µM -1% | [9]; [16] 42% | [9]; at 11.0 µM -5% | [9]; at 33.0 µM 0% | [9]; at 100.0 µM 28% | [10]; at 1.2 µM -1% | [10]; at 3.7 µM -1% | [10]; at 11.0 µM 0% | [10]; at 33.0 µM 10% | [10]; at 100.0 µM 65% | [11]; at 1.2 µM -1% | [11]; at 3.7 µM 17% | [11]; at 11.0 µM 68% | [12]; at 1.2 µM 14% | [12]; at 3.7 µM 10% | [12]; at 11.0 µM 65% | [13]; [16] 48% | [13]; at 50.0 µM 66.9% | [14]; at 1.2 µM -15% | [14]; at 3.7 µM -12% | [14]; at 11.0 µM 16%
active: [1]; at 33.0 µM 91% | [1]; at 100.0 µM 97% | [3]; at 11.0 µM 75% | [3]; at 33.0 µM 96% | [3]; at 100.0 µM 97% | [4]; at 33.0 µM 91% | [4]; [17] 92% | [4]; at 50.0 µM 70.5% | [4]; at 100.0 µM 97% | [5]; at 33.0 µM 97% | [5]; [17] 97% | [5]; at 50.0 µM 85.5% | [5]; at 100.0 µM 97% | [6]; at 11.0 µM 91% | [6]; at 33.0 µM 97% | [6]; at 100.0 µM 97% | [15]; [17] 86% | [9]; [17] 94% | [9]; at 50.0 µM 88.2% | [11]; at 33.0 µM 96% | [11]; at 100.0 µM 97% | [12]; at 33.0 µM 94% | [12]; at 100.0 µM 97% | [13]; [17] 97% | [14]; at 33.0 µM 83% | [14]; at 100.0 µM 97%

CC1=NN(C(=O)CC(=O)N(C(=O)c2ccccc2)c2ccc(Cl)cc2)C(=O)C1N=Nc1ccc([N+](=O)[O-])cc1 (stereo not drawn)
inactive: [1]; at 1.2 µM -43% | [1]; at 3.7 µM -1% | [1]; at 11.0 µM 10% | [1]; at 33.0 µM 26% | [1]; at 100.0 µM 37% | [2]; at 1.2 µM 6% | [2]; at 3.7 µM 26% | [2]; at 11.0 µM 39% | [2]; at 33.0 µM 41% | [2]; at 100.0 µM 32% | [3]; at 1.2 µM 0% | [3]; at 3.7 µM 7% | [3]; at 11.0 µM 35% | [3]; at 33.0 µM 62% | [4]; at 1.2 µM -3% | [4]; at 3.7 µM 8% | [4]; [16] 41% | [4]; at 11.0 µM 50% | [5]; at 1.2 µM -3% | [5]; at 3.7 µM 8% | [5]; [16] 8% | [5]; at 11.0 µM 41% | [5]; at 33.0 µM 67% | [5]; [17] 56%
active: [3]; at 100.0 µM 71% | [4]; at 33.0 µM 74% | [4]; [17] 89% | [4]; at 50.0 µM 84.5% | [4]; at 100.0 µM 74% | [5]; at 50.0 µM 83.6%
